From PubChem BioAssay (Tox21) come the findings set out here.

Unmarked numbers belong to inactive results. Records with an inconclusive call do not appear. Activity calls are given as the source filed them. Calls come from the whole dose curve; as a rule, active = well fitted curve in the direction sought with a large enough effect in the repeat runs; inconclusive = weak or mixed curves; inactive = no such curve, though single readings can be large; an effect the other way counts as inactive or inconclusive.

The nature of assay [1]: A CellTox Green Cytotoxicity Assay to monitor cytotoxicity in HEK293 cells - 32 hour (AID 1224881). Note: nearly all actives have a fitted effect of over 40% in size. Note: potency is the fitted concentration of half-maximal effect. In short, it runs like this:
(§1)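 Homogeneous no-lysis format: HEK293 cell suspension mixed with CellTox Green reagent, seeded, incubated 5 h at 37 C/5% CO2, then dosed by pintool with compound in DMSO.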

Assay [2] is described as follows: A CellTox Green Cytotoxicity Assay to monitor cytotoxicity in HepG2 cells - 0 hour (AID 1224882). Note: nearly all actives have a fitted effect of over 35% in size. Note: potency is the fitted concentration of half-maximal effect. In short, it runs like this: (§2)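 Fluorescent DNA-binding dye, 600 HepG2 cells/well, 5 h preincubation then compound in DMSO; same plates read at 0–40 h, 37 C.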
The nature of assay [3]: A CellTox Green Cytotoxicity Assay to monitor cytotoxicity in HepG2 cells - 32 hour (AID 1224883). Note: nearly all actives have a fitted effect of over 50% in size. Note: potency is the fitted concentration of half-maximal effect. In outline:
as §2

Assay [4] can be described thus: A CellTox Green Cytotoxicity Assay to monitor cytotoxicity in HEK293 cells - 8 hour (AID 1224884). Note: nearly all actives have a fitted effect of over 35% in size. Note: potency is the fitted concentration of half-maximal effect. In outline:
as §1

Assay [5] in a line: qHTS RealTime-Glo MT Cell Viability Assay in HepG2 cells - 16 hour (AID 1224885). Note: nearly all actives have a fitted effect of over 50% in size. In short, it runs like this: (§3)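 HepG2 cells (600/well) were dispensed with RealTime-Glo reagents, incubated 5 h at 37 °C, then treated with compounds in DMSO for up to 40 h. Nonlytic NanoLuc luminescence reflecting viable cells was read at each stated time point.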
A general note: Quantitative high-throughput screening tests each substance at several concentrations.

A short description of assay [6]: qHTS RealTime-Glo MT Cell Viability Assay in HEK293 cells - 24 hour (AID 1224886). Note: top concentration of the series differs between compounds; nearly all actives have a fitted effect of over 50% in size. In short, it runs like this: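 HEK293 cells seeded with NanoLuc/prosubstrate reagent, rested 5 h at 37 C, then dosed and kept at 37 C up to 40 h. Nonlytic real-time luminescence from viable cells read at 0, 8, 16, 24, 32 and 40 h.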
Assay [7] can be described thus: qHTS RealTime-Glo MT Cell Viability Assay in HEK293 cells - 8 hour (AID 1224887). Note: top concentration of the series differs between compounds; nearly all actives have a fitted effect of over 50% in size. In outline:
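Measured as luminescence from the same continuously cultured HEK293 wells at successive time points (0, 8, 16, 24, 32, 40 h) after compound addition. Reagent present from seeding; dosing at 5 h; incubation 37 C.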

Assay [8] can be described thus: A CellTox Green Cytotoxicity Assay to monitor cytotoxicity in HEK293 cells - 16 hour (AID 1224888). Note: nearly all actives have a fitted effect of over 35% in size. Note: potency is the fitted concentration of half-maximal effect. In short, it runs like this: as §1
Assay [9] is described as follows: qHTS RealTime-Glo MT Cell Viability Assay in HepG2 cells - 0 hour (AID 1224889). Note: nearly all actives have a fitted effect of over 50% in size. In outline:
as §3

Assay [10] in a line: A CellTox Green Cytotoxicity Assay to monitor cytotoxicity in HepG2 cells - 8 hour (AID 1224890). Note: nearly all actives have a fitted effect of over 45% in size. In short, it runs like this: as §2
% is set by controls: 0 for no effect and ±100 for the full control effect.

As to `CC(C)c1ccccc1C(C)C`, the Potency result in assay [1], in assay [2], in [3], in [4], in assay [5] and in assay [6] was “inactive” in each case. Further, the Potency entry in [7], in assay [8] and in [9] was “inactive” each time.
As to `CCCCCCOC(=O)CCC`, the Potency entry in assay [1], in assay [2], in [3], in assay [4], in assay [5] and in assay [6] was “inactive” in each case. Besides, the Potency result in [7], in assay [8] and in assay [9] was “inactive” each time.
On to `CCN(CCO)CCCC(C)Nc1ccnc2cc(Cl)ccc12` (stereo unspecified), for which the cytotoxicity increase in assay [1] was -1.54% [at 6.97 µM]; in [3] it was 10.8% [at 6.97 µM]; in [4], 0.302% [at 6.97 µM]; in assay [10], 17.5% [at 6.97 µM]. In addition, the cytotoxicity in assay [2] was 10% [at 6.97 µM]. In addition, the activity change, negative = cytotoxic in assay [5] is 4.27% [at 6.97 µM]. For the same molecule, the activity change, negative = cytotoxicity in assay [6] is -0.518% [at 6.97 µM]; in assay [7], 0.498% [at 6.97 µM]; in assay [9], 5.1% [at 6.97 µM]. In addition, the activity change in assay [8] was -1.57% [at 6.97 µM, active compounds read high].
For the molecule `CC(=O)NCCCS(=O)(=O)O`, the Potency in [1] is 15 µM (active); in assay [2] it was 16.9 µM (active); in assay [3], 16.9 µM (active); in assay [4], 16.9 µM (active); in [8], 18.9 µM (active). Moreover, the Potency result in assay [5], in assay [6], in assay [7] and in assay [9] was “inactive” throughout.
For the molecule `O=C(NN1CCCC1)NS(=O)(=O)c1ccc(Cl)cc1`, the Potency entry in assay [1], in [2], in assay [3], in assay [4], in [5] and in [6] was “inactive” each time. Besides, the Potency entry in assay [7], in assay [8], in assay [9] and in assay [10] was “inactive” in each case.
Turning to `Nc1nc(N)c(-c2ccccc2)s1`, the Potency result in [1], in assay [2], in assay [3], in [4], in [5] and in assay [6] was “inactive” throughout. In addition, the Potency result in [7], in assay [8], in [9] and in assay [10] was “inactive” throughout.
As for `N=C(N=C(N)N)N1CCOCC1`, the Potency result in assay [1], in assay [2], in [3], in assay [4], in assay [5] and in assay [6] was “inactive” each time. Also, the Potency entry in assay [7], in assay [8], in [9] and in assay [10] was “inactive” each time.
With `Oc1ccc(C(O)CNCCCCCCNCC(O)c2ccc(O)c(O)c2)cc1O` (stereo unspecified), the Potency entry in assay [1], in assay [2], in assay [3], in assay [4], in assay [5] and in assay [6] was “inactive” throughout. The Potency entry in [7], in assay [8], in assay [9] and in assay [10] was “inactive” each time.
Consider `CCCCCCCCCCCCCCCBr`, for which the Potency entry in [1], in [2], in [3], in assay [4], in [5] and in assay [6] was “inactive” each time. For the same molecule, the Potency result in assay [7], in assay [8] and in assay [9] was “inactive” throughout.
Regarding `CC(=O)O[C@H]1C[C@@H]2CC[C@@H]3[C@H](CC[C@@]4(C)[C@H]3C[C@H]([N+]3(C)CCCCC3)[C@@H]4OC(C)=O)[C@@]2(C)C[C@@H]1N1CCCCC1`, the Potency entry in assay [1], in assay [2], in assay [3], in assay [4], in assay [5] and in [6] was “inactive” throughout. For the same molecule, the Potency entry in assay [7], in [8] and in assay [9] was “inactive” throughout.
In the case of `O=C(O)C1CCC(C(=O)O)CC1` (stereo unspecified), the Potency result in [1], in assay [2], in assay [3], in [4], in [5] and in [6] was “inactive” each time. The Potency result in assay [7], in assay [8] and in assay [9] was “inactive” in each case.
As to `Cl/C(=C\n1cncn1)c1ccc(Cl)cc1Cl`, the Potency result in assay [1], in [2], in assay [3], in assay [4], in assay [5] and in assay [6] was “inactive” in each case. The Potency result in assay [7], in assay [8] and in [9] was “inactive” in each case.
For the molecule `Cc1ncsc1CCO`, the Potency entry in [1], in assay [2], in assay [3], in assay [4], in [5] and in [6] was “inactive” each time. Besides, the Potency result in assay [7], in [8] and in assay [9] was “inactive” in each case.
`OCC1CC2CC1C1CCC(CO)C21` (stereo unspecified): the Potency entry in assay [1], in [2], in [3], in assay [4], in assay [5] and in assay [6] was “inactive” each time. The Potency entry in assay [7], in assay [8] and in assay [9] was “inactive” in each case.
On to `COC(=O)C(C)=O`, for which the Potency result in [1], in assay [2], in assay [3], in assay [4], in assay [5] and in [6] was “inactive” each time. The Potency result in [7], in assay [8], in assay [9] and in assay [10] was “inactive” in each case.
Turning to `O=C(c1ccc(O)cc1)c1ccc(O)cc1`, the Potency entry in [1], in assay [2], in assay [3], in [4], in [5] and in [6] was “inactive” throughout. Further, the Potency result in assay [7], in [8], in [9] and in assay [10] was “inactive” each time.
Consider `CCCCOC(=O)c1ccccc1C(=O)OCC(CC)CCCC` (stereo unspecified), for which the Potency entry in assay [1], in [2], in assay [3], in assay [4], in assay [5] and in assay [6] was “inactive” throughout. Further, the Potency result in assay [7], in assay [8], in [9] and in [10] was “inactive” in each case.
For `O=C(CC(=O)c1ccccc1)c1ccccc1`, the Potency entry in [1], in [2], in [3], in assay [4], in [5] and in assay [6] was “inactive” each time. In addition, the Potency result in [7], in assay [8], in assay [9] and in assay [10] was “inactive” each time.
On to `CC(C)CC=O`, for which the Potency result in assay [1], in assay [2], in assay [3], in [4], in assay [5] and in assay [6] was “inactive” in each case. For the same molecule, the Potency result in assay [7], in assay [8], in assay [9] and in assay [10] was “inactive” in each case.
As to `Nc1ccc(C(=O)N2CC3CC(CN(Cc4ccccc4)C3)C2)cc1`, the Potency entry in [1], in assay [2], in assay [3], in [4], in assay [5] and in assay [6] was “inactive” throughout. For the same molecule, the Potency result in assay [7], in assay [8], in assay [9] and in assay [10] was “inactive” each time.
On to `COCCOCCOCCOCCOC`, for which the Potency result in assay [1], in [2], in assay [3], in [4], in assay [5] and in [6] was “inactive” in each case. For the same molecule, the Potency entry in assay [7], in assay [8], in assay [9] and in [10] was “inactive” each time.
As to `NC[C@H]1O[C@H](O[C@H]2[C@H](O)[C@@H](O[C@H]3O[C@H](CO)[C@@H](O)[C@H](N)[C@H]3O)[C@H](N)C[C@@H]2N)[C@H](O)[C@@H](O)[C@@H]1O`, the cytotoxicity increase in assay [1] was 10.5% [at 6.97 µM]; in assay [3], 13.2% [at 6.97 µM]; in assay [4], 7.24% [at 6.97 µM]; in assay [10], 21.1% [at 6.97 µM]. Moreover, the cytotoxicity in assay [2] was 1.08% [at 6.97 µM]. In addition, the activity change, negative = cytotoxic in [5] was 2.6% [at 6.97 µM]. For the same molecule, the activity change, negative = cytotoxicity in assay [6] is 13.6% [at 6.97 µM]; in assay [7], 2.67% [at 6.97 µM]; in assay [9] it was 17.3% [at 6.97 µM]. In addition, the activity change in assay [8] is 6.94% [at 6.97 µM, active compounds read high].
As to `CCCCOC(O)CC` (stereo unspecified), the Potency result in assay [1], in [2], in assay [3], in [4], in assay [5] and in [6] was “inactive” in each case. Also, the Potency entry in assay [7], in assay [8], in [9] and in assay [10] was “inactive” in each case.
